Experimental data published in ChEMBL document CHEMBL4888484, “Replenishing the malaria drug discovery pipeline: Screening and hit evaluation of the MMV Hit Generation Library 1 (HGL1) against asexual blood stage Plasmodium falciparum ,using a nano luciferase reporter read-out” (2022).
Among all 150,000 compounds or so, about 540 (0.36%) showed an effect of 50% or more. The sample holds strong results, similar compounds and a random draw of the others, so the mix is not that of the screen.

System: Plasmodium falciparum
Experiment: Primary screen in NF54 nanoGlo assay, in single point, at 2uM, 72h; a lower Z score goes with more inhibition
Type: functional, Erythrocyte
Details: timepoint 72 hour

| SMILES | % Inhibition | Z score |
| --- | --- | --- |
| O=C1c2ccccc2C(c2ccc(NC(=O)c3cccc4ccccc34)cc2)(c2ccc(NC(=O)c3cccc4ccccc34)cc2)c2ccccc21 | 95% | -13.49 |
| Cc1cccnc1[C@H](C)NC(=O)CNC(=O)N(C)C | -9% | 1.68 |
| Cc1ccc(C(=O)C[n+]2cc(-c3ccc(-c4ccccc4)cc3)n(C)c2N)cc1 | 42% | -0.38 |
| CC(C)(C[C@H]1CCCN(C(=O)C2(C)CCCC2)C1)C(N)=O | -4% | 0.57 |
| O=C(Nc1ccc(C2(c3ccc(NC(=O)c4ccc(F)cc4)cc3)c3ccccc3C(=O)c3ccccc32)cc1)c1ccc(F)cc1 | 77% | -2.85 |
| Cc1cc(C)cc(N(CCC#N)C(=O)CN2CCC[C@H]2c2ccc3c(c2)OCCCO3)c1 | -2% | 0.18 |
| O=C(c1ccccc1)C1C(c2ccccc2)N1C(=O)c1cccc(Cl)c1 (centres undefined) | -7% | 0.84 |
| Cc1cc(C)nc(O[C@H]2CCCN(C(=O)c3cccn(C)c3=O)C2)n1 | -2% | 0.22 |
| Cc1cccc(C(=O)N=C(N)Nc2nc3ccccc3s2)c1 | -8% | 0.72 |
| O=C(CNC(=O)NC1CC1)NCCc1cc(F)cc2c1OCOC2 | -2% | 0.2 |
| O=S(=O)(Nc1cccc2ccccc12)c1cccs1 | 35% | -3.95 |
| O=C(CCS(=O)(=O)c1ccccc1)N1CC[C@H](Oc2cc(C(F)(F)F)ccn2)C1 | -6% | 1.09 |
| COc1cc(C(=O)Nc2ccc(Nc3ccc(C)nn3)cc2)cc(OC)c1OC | 13% | -2.29 |
| COc1ccc(S(=O)(=O)c2c(N)n(Cc3ccc(C)cc3)c3nc4ccccc4nc23)cc1 | -6% | 0.56 |
| C[C@H](N)c1ccc(Nc2ncc3cc(-c4ccncc4)ccc3n2)cc1 | 85% | -9.36 |
| COc1ccc(CN2CCc3cc(OC)c(OC)cc3[C@@H]2CNC(=O)Cc2ccccc2)cc1 | -3% | 0.38 |
| CCN(C)C1(CNC(=O)c2cccc(-c3ncc(F)c(NC)n3)c2)CCCC1 | 3% | -0.53 |
| Cc1cnn(C2CN(CC(=O)N3CC(=O)Nc4ccccc43)C2)c1 | -10% | 1.59 |
| Cc1nnc(-c2ccc3ccn(CC(=O)Nc4ccc(F)c(Cl)c4)c3c2)o1 | 85% | -10.55 |
| CN1CCN(S(=O)(=O)N2CCN(Cc3cccn3C)CC2)CC1 | 7% | -0.7 |
| Cn1ccnc1CN(Cc1cccnc1)C1CCCCCC1 | 2% | -0.44 |
| CC[C@H](C)[C@@H](CN(C)C)NC(=O)CCc1ccncc1 | 20% | -2.58 |
| CC(=O)N[C@H]1C[C@@H](c2cc(NCCCc3cccnc3)nc(C)n2)C1 | -15% | 2.91 |
| C[C@@H](C(=O)Nc1ccc(F)cc1)N1CCC(NS(=O)(=O)c2cccs2)CC1 | 32% | -3.04 |
| CCN(CC)C(=O)c1cnc2snc(C)c2c1N1CCC(C(=O)Nc2c(C)cc(C)cc2C)CC1 | 54% | -10.3 |
| CCN(CC)CC(O)COc1c(Br)cc(C(C)(C)c2cc(Br)c(OCC(O)CN(CC)CC)c(Br)c2)cc1Br (centres undefined) | 99% | -13.36 |

| SMILES | % Inhibition | Z score |
| --- | --- | --- |
| CC(C)(N)c1ccc(Cl)c(Cl)c1 | -9% | 1.19 |
| CCc1nccc(-c2c(-c3ccccc3)ncn2CCN2CCOCC2)n1 | -6% | 0.83 |
| Cc1ccc(S(=O)(=O)Nc2c(S(=O)(=O)c3ccc(C)cc3)c3nc4ccccc4nc3n2C[C@H]2CCCO2)cc1 | 48% | -4.28 |
| COc1ccccc1CN1COc2cc3c(cc2C1)OCO3 | 56% | -4.75 |
| Cc1noc(C)c1CN1C(=O)NC2(CCCCC2)C1=O | -2% | 0.32 |
| Cc1cc2[nH]c(=O)[nH]c2cc1S(=O)(=O)NC1CCCCC1 | -5% | 0.69 |
| COCCN1C[C@@H](c2nc(C3CCOCC3)n[nH]2)CCC1=O | -5% | 0.81 |
| CCc1nnc(-c2[nH]c(C)c(S(=O)(=O)Nc3cccc(Cl)c3)c2C)o1 | -5% | 0.66 |
| Cc1ccc(-n2ncc3c(N)c4c(nc32)CCCC4=O)cc1 | 12% | -2.26 |
| Cc1nnc(CN2CCC[C@H](c3nc(C(C)C)cs3)C2)s1 | -8% | 1.01 |
| Cc1ccccc1CC(=O)N[C@H]1CCCCNC1=O | 0% | 0.03 |
| CC(=O)NC[C@H]1CN(c2ccnc(C(C)(C)C)n2)CCO1 | -12% | 1.4 |
| Clc1cccc(-c2ccc(CN3CCN([C@H]4CCNC4)CC3)o2)c1 | -17% | 1.55 |
| COc1cccc(-c2nc(C)c(C(=O)NCc3nnc4ccccn34)s2)c1 | -3% | 0.36 |
| Cc1ccccc1Cc1c(C)[nH]c2[nH]n(-c3ccccc3)c(=O)c2c1=O | 10% | -1.18 |
| CC(C)Cc1ccc(CN2CCN([C@H]3CCNC3)CC2)s1 | -6% | 0.81 |
| CC12CN(S(=O)(=O)c3ccc4c(c3)OCCO4)C3(C(=O)OCc4ccccc4)CC1CCC23C (centres undefined) | 70% | -8.79 |
| Cc1ccc(N2C[C@H](C(=O)O)[C@@H](C(C)C)C2)nn1 | -13% | 1.69 |
| CN1CCN(C[C@@]2(Cc3ccccc3)CCOC2)CC1 | -3% | 0.56 |
| Cn1cnnc1[C@H]1CCCN(S(=O)(=O)N2CCCCC2)C1 | -6% | 0.88 |
| CCC(C)(CC)[C@@](O)(C#CC[N+]1(Cc2ccccc2)CCCCC1)c1ccccc1 | 38% | -1.99 |
| CC1CC(NCCc2cc(F)cc3c2OCOC3)CN1C1CC1 (centres undefined) | -5% | 0.45 |
| CCN(C(=O)Cn1cc(-c2ccccc2)c2ncn(CC)c(=O)c21)c1ccccc1 | 78% | -9.77 |
| CCOc1cc2c(cc1CN1CCN(C)[C@]3(CCC(=O)N(C)CC3)C1)CCC2 | -10% | 1.92 |
| Cc1ccc(S(=O)(=O)N(CC(=O)N[C@@H]2C[C@H]3CC[C@@H]2C3)c2cccc(Br)c2)cc1 | -15% | 2.16 |
| FC(F)(F)c1cnc(N2CCOC3(CCOCC3)CC2)s1 | 105% | -19.68 |
